D1 agonist: activates the human D1 dopamine receptor | activation, % at 2 µM | HEK293 T-REx D1 cells, calcium flux, agonist mode | 1% of 360,000 active | P21728; in the data active means activation above about 30%; further: 0% is about no effect
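Tetracycline-induced HEK293 TREx D1 cells, force-coupled to calcium signalling, were dye-loaded with a no-wash calcium kit. Compound was pin-added after a 10 s baseline. Fluorescence was read kinetically at 1 cycle/s for 180 s, with calcium rises flagged as agonism.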
D1 antag: antagonists of human D1 dopamine receptor; activity change, negative = inhibition, % at 10 µM; AID 504652; 3.2% of 360,000 active; HEK293 TREx D1 cells, calcium flux, dopamine EC80; stronger effect = lower value; in the data active means activity change below about -30%; further: on the % scale 0 is the no-effect control and ±100 the full control effect
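Antagonism measured as reduced calcium response to an EC80 dopamine addition following 180 s compound pre-read; cells were inducible HEK293 Trex D1 plated overnight at 30 C, read kinetically at 1 cycle/sec.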
DRD3 antagonist: antagonists of human D3 dopamine receptor. D3R cells, DiscoveRx beta-arrestin luminescence, antagonist mode; stronger effect = lower value. max response, negative = inhibition, %. 2.5% of 360,000 active. AID 652054; in the data active means max response below about -50%; inconclusive means no clear call, values can overlap the other calls; further: on the % scale 0 is the no-effect control and ±100 the full control effect
Target sequence (P35462 whole entry, looked up): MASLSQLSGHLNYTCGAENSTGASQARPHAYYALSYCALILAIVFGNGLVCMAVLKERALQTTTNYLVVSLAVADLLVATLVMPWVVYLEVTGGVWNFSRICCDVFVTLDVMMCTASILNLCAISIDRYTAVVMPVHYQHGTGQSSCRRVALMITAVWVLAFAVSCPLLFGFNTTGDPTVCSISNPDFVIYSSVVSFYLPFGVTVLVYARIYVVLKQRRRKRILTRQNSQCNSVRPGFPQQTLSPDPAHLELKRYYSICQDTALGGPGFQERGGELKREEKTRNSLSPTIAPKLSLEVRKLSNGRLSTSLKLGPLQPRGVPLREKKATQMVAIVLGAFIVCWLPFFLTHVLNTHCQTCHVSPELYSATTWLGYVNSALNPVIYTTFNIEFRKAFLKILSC
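Cells expressing the human receptor were seeded at 1500 cells/well, incubated overnight at 37 degrees C in 5% CO2, then exposed to library compounds with dopamine controls for 90 minutes at 37 degrees C before luminescent detection.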
D1 potentiator: human D1 dopamine receptor positive modulation; P21728; HEK293 TREx D1 cells, calcium flux, dopamine EC20 potentiation; potentiation, % at 10 µM; 0.036% of 360,000 active; AID 504651; in the data active means potentiation above about 30%; further: 0% is about no effect
D3 ag: D3 dopamine receptor (human) agonism. AID 652048. P35462. D3R DiscoveRx beta-arrestin cells, luminescence, 90 min. max activation, %. 0.58% of 410,000 active; in the data active means max activation above about 30%; further: 0% is about no effect
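Cells at 1500/well, incubated overnight, then treated with pinned compounds (dopamine as control) for 90 min at 37 degrees C. DiscoveRx reagent added for 30 - 60 minutes at room temperature; luminescence read.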
* hit, by the source's call; ! = a repeat was not active. Hits are enriched below; roughly 6% of the tested compounds scored in any of these assays.

How did CCOC(=O)C1CCCN(C(=O)COc2ccccc2O)C1 (centres undefined) do in these assays?
D1 agonist: 3; D1 antag: 7; DRD3 antagonist: 4; D1 potentiator: 2; D3 ag: -7

What do the screens show for `C=CCC[C@@H](Cc1ccc(F)cc1)C(=O)OC[C@@H]1CCCN1C(=O)[C@@H](CC=C)CC(=O)N[C@@H](CO)Cc1ccccc1`?
DRD3 antagonist: 24; D3 ag: 3

What do the screens show for `CCOc1cc(/C=N\NC(=O)c2ccc(NC(=O)CC)cc2)ccc1OC(=O)c1ccccc1`?
D1 agonist: 5; D1 antag: -57*; DRD3 antagonist: -6; D1 potentiator: -11; D3 ag: 3

How did O=C1C(Cc2ccccc2)Nc2ncnc(N3CCOCC3)c2N1Cc1ccc(Cl)cc1 (centres undefined) do in these assays?
D1 agonist: 3; D1 antag: -21; DRD3 antagonist: -102*!; D1 potentiator: 0; D3 ag: -38

What do the screens show for `CCc1c(C)nc(N2CCOCC2)[nH]c1=O`?
D1 agonist: 2; D1 antag: 3; DRD3 antagonist: -10; D1 potentiator: 0; D3 ag: -1

Results for Clc1ccc(OCCCCN2CCCCC2)cc1 ?
D1 agonist: 26; D1 antag: -39*; DRD3 antagonist: -62*; D1 potentiator: -5; D3 ag: -25

Results for O=c1[nH]c2cc3c(cc2cc1C(c1nnnn1Cc1ccccc1)N1CCCCCC1)OCCO3 (centres undefined) ?
D1 agonist: 4; D1 antag: 3; DRD3 antagonist: -19; D1 potentiator: -5; D3 ag: -1

What do the screens show for `CCOC(=O)c1sc2nc(C)nc(NCCc3ccccn3)c2c1C`?
D1 agonist: 3; D1 antag: -3; DRD3 antagonist: -2; D1 potentiator: -2; D3 ag: 5

How did CCn1c(C)nnc1SCC(=O)Nc1ccc(C(C)=O)cc1 do in these assays?
D1 agonist: 4; D1 antag: 58; DRD3 antagonist: 1; D1 potentiator: 0; D3 ag: -2

How did CC(C)(C)c1cc(NC(=O)CSc2nnc(N)s2)n(-c2ccccc2)n1 do in these assays?
D1 agonist: 3; D1 antag: -35*; DRD3 antagonist: 0; D1 potentiator: 4; D3 ag: -8

Results for COC(=O)c1cc(Cl)cc(Cl)c1OS(=O)(=O)N(C)C ?
D1 agonist: 1; D1 antag: -30*; DRD3 antagonist: 21; D1 potentiator: 7; D3 ag: 16

Results for Nc1ncnc2c1ncn2[C@@H]1O[C@H](CNC(=O)[C@@H]2CCN2)[C@@H](O)[C@H]1O ?
DRD3 antagonist: 0; D3 ag: 0

What do the screens show for `CN(CC(=O)Nc1ccc(Cl)c(Cl)c1)CC(=O)Nc1ccc2c(c1)OCO2`?
D1 agonist: 0; D1 antag: 3; DRD3 antagonist: 29; D1 potentiator: -6; D3 ag: 3

What do the screens show for `CCOc1cc(C(=O)Nc2ccc3nc(N4CCN(C)CC4)cc(C)c3c2)cc(OCC)c1OCC`?
D1 agonist: 0; D1 antag: -34*; D1 potentiator: 0; D3 ag: -23

What do the screens show for `CC(NS(C)(=O)=O)C(c1cccs1)N1CCN(C)CC1` (centres undefined)?
D1 agonist: 2; D1 antag: -2; DRD3 antagonist: 10; D1 potentiator: -1; D3 ag: -1

How did Cc1c(Cn2ccnc2)c2ccccc2n1CCC(=O)O do in these assays?
D3 ag: -1

How did Cc1ccc(N2CCN(C(=O)c3cc4cc5ccc(C)cc5nc4s3)CC2C)cc1 (centres undefined) do in these assays?
D1 agonist: 2; D1 antag: -4; D1 potentiator: -1; D3 ag: 7

What do the screens show for `CCNC(=O)C1(C)CCCN(Cc2csc(-c3ccccc3)n2)C1` (centres undefined)?
DRD3 antagonist: 12; D3 ag: -3

Results for CCOc1cc(CNCCO)ccc1OCC(=O)NC(C)(C)C ?
D1 agonist: 2; D1 antag: -6; DRD3 antagonist: -4; D1 potentiator: 2; D3 ag: 5

How did CC(C)Cn1nc(C(=O)Nc2nnc(C3CC3)s2)c2ccccc2c1=O do in these assays?
D1 agonist: -1; D1 antag: 17; DRD3 antagonist: 2; D1 potentiator: -1; D3 ag: -3

Results for CC(C)CNS(=O)(=O)c1ccc(CCC(=O)N2CCN(Cc3ccc4c(c3)OCO4)CC2)cc1 ?
D1 agonist: 16; D1 antag: -33*; DRD3 antagonist: 143; D1 potentiator: -2; D3 ag: 1

What do the screens show for `CN(C)CCCNC(=S)Nc1ccc(-c2ccccc2)cc1`?
D1 agonist: 34*; D1 antag: -7; DRD3 antagonist: -7; D1 potentiator: -3; D3 ag: -16

What do the screens show for `CCN(CC)S(=O)(=O)c1cccc(NC2=NCCCCC2)c1`?
D1 agonist: 2; D1 antag: -36*; DRD3 antagonist: 4; D1 potentiator: -4; D3 ag: 0

How did CC1(C)CC(N=c2cc(-c3ccccc3)oc3ccc(Cl)cc23)CC(C)(C)N1 do in these assays?
D1 agonist: 67*; D1 antag: -69*; DRD3 antagonist: -17; D1 potentiator: -11; D3 ag: -15

How did CCN1CCN(CCCOc2ccc(-c3ccccc3)cc2)CC1 do in these assays?
D1 agonist: 50*; D1 antag: -34*; DRD3 antagonist: inconclusive; D1 potentiator: -9; D3 ag: -15

Results for Cc1c2ccccc2nc2c(F)c(NC(C)C)c(F)c(F)c12 ?
D1 agonist: 64*; D1 antag: 3; DRD3 antagonist: 17; D1 potentiator: -1; D3 ag: 9

Results for O=C(/C=C/c1ccccc1)c1ccc2ccccc2c1 ?
DRD3 antagonist: -51*; D3 ag: -19

Results for Cc1ccc(NC(=O)CSc2nc3nc(C)c(Cc4ccccc4)c(C)n3n2)cc1 ?
D1 agonist: 2; D1 antag: 16; D1 potentiator: 0; D3 ag: 9

Results for COc1ccccc1CCNC(=O)C1CCN(c2nnc(C)c3c(C)n(-c4ccc(C)cc4)nc23)CC1 ?
D1 agonist: 2; D1 antag: 32; DRD3 antagonist: -70*; D1 potentiator: 0; D3 ag: 17

What do the screens show for `O=S(=O)(c1ccc(Cl)s1)N1CCN(Cc2ccccc2)CC1`?
D1 agonist: 3; D1 antag: -7; DRD3 antagonist: -59*; D1 potentiator: -2; D3 ag: -10

Bioassay records deposited in PubChem by National Center for Advancing Translational Sciences (NCATS).
